# From PubChem
# S2 tox: Viability Counterscreen for Primary qHTS for Inhibitors of ATXN expression; Potency, µM (titrated, usually from 56.7 µM), usual class: cytotoxic; 400,000 compounds, 0.49% hits; S2 cells (HEK-293 line with an ATXN2-luciferase reporter) viability, CellTiter-Fluor protease fluorescence, 24 h; further: nearly all actives have a fitted effect of over 40% in size
# ATXN2 expr inh: Primary qHTS for Inhibitors of ATXN expression | HEK-293 ATXN2-luciferase reporter, luminescence, 24 h | Potency, µM (series often up to 57 µM), for inactives: at the top dose activity change, negative = inhibition, actives largely listed as inhibitors | 360,000 compounds, 0.72% hits | AID 1745845, 2022; further: on the % scale 0 is the no-effect control and ±100 the full control effect; nearly all actives have a fitted effect of over 55% in size
#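 qHTS (up to 57 uM final) was run with 24 h compound exposure of reporter cells at 37 °C. Each well was multiplexed: SteadyGlo luminescence measured ATXN2-luciferase expression after a fluorogenic Gly-Phe-AFC viability readout (25 uM final).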
# TGFb SMAD3 inh: qHTS for Inhibitors of TGF-b | HepG2 CAGA-GFP TGF-b/SMAD3 reporter, GFP fluorescence, 18 h; TGF-beta stimulated, 500 pg/mL final | Potency, µM (titrated, usually from 46.1 µM), for the others: at the top dose activity, negative = inhibition, most hits filed as inhibitors | 410,000 compounds, 1.2% hits | AID 588855, 2011; further: on the % scale 0 is the no-effect control and ±100 the full control effect; nearly all actives have a fitted effect of over 65% in size
#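 Using HEPG2 CAGA-GFP reporter cells at 1000 cells/well, we pinned test compounds, stimulated with recombinant TGF-beta (500 pg/mL final) and measured total well GFP after 18 h.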
# VP16 counter: VP16 counterscreen qHTS for inhibitors of ROR gamma transcriptional activity. Drosophila S2 Gal4-VP16 UAS-luciferase, luminescence, 20 h. Potency, µM (series often up to 53.6 µM), for the others: at the top dose activity, negative = inhibition, hits mostly inhibitors. 310,000 compounds, 3.5% hits. AID 2546, 2010;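 further: Gal4-VP16 expression switched on by copper sulfate through the metallothionein promoter; on the % scale 0 is the no-effect control and ±100 the full control effect; nearly all actives have a fitted effect of over 50% in size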
# RORgamma inh: qHTS for inhibitors of ROR gamma transcriptional activity; Potency, µM (titrated, usually from 53.6 µM), for the others: top-dose activity change, negative = inhibition, actives largely listed as inhibitors; Nuclear receptor ROR-gamma (Mus musculus), P51450; Drosophila S2 Gal4-RORgamma UAS-luciferase reporter, 20 h; 310,000 compounds, 5.4% hits; further: on the % scale 0 is the no-effect control and ±100 the full control effect; nearly all actives have a fitted effect of over 60% in size
# Target sequence (P51450 whole entry, looked up, the tested form may be a part): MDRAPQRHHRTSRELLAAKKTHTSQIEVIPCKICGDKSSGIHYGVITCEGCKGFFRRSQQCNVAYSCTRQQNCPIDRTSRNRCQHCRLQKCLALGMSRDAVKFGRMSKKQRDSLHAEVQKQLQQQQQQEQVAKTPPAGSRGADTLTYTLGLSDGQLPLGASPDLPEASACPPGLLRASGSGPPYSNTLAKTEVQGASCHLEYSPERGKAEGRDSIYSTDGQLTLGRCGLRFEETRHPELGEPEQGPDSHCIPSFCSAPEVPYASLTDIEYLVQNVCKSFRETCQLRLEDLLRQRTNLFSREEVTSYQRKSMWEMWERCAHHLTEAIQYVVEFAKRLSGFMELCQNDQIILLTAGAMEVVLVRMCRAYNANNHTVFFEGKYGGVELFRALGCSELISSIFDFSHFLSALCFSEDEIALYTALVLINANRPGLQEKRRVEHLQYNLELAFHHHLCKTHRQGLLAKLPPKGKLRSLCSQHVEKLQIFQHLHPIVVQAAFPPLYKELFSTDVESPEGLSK
#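 Drosophila Schneider cells stably carrying a metallothionein-driven Gal4 DBD–ROR gamma fusion and a UAS-Photinus luciferase reporter were exposed to compound for 1 hr, then induced with copper sulfate (700 uM final) for 20 hr at ambient temperature before luminescence reading.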
# HepG2 tox: qHTS for Inhibitors of TGF-b: Cytotox Counterscreen; 410,000 compounds, 0.76% hits; HepG2 CAGA-GFP viability, ATP luminescence, 18 h; Potency, µM (top dose mostly 46.1 µM), inactives show at the top dose activity change, negative = cytotoxicity, usual class: cytotoxic
#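 HepG2 CAGA-GFP cells (1000/well, DMEM with 1% FBS) received compound, then TGF-beta at 500 pg/mL final, and were incubated 18 hours at 37 degrees C. Viability was read by CellTiter-Glo luminescence. Media-only wells were set as complete cell-killing and DMSO as no toxicity.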
# * marks the source's active call; other numbers are inactive results; i = inactive; ? = inconclusive; / = no result given. Rows were chosen to be rich in hits. Some 6.1% of all compounds tested hit in one or more screens of this group. The call rests on the fitted dose curve; in most records, active means well fitted curve in the direction sought with a large enough effect; inconclusive means small, poorly fitted or top-dose-only effect, or another doubt; inactive means no such curve, though single readings can be large; an effect the other way counts as inactive or inconclusive. Potency means the concentration at half of the fitted maximal effect.
SMILES,S2 tox,ATXN2 expr inh,TGFb SMAD3 inh,VP16 counter,RORgamma inh,HepG2 tox
Cc1cc(C)c2sc(NNC(=O)c3ccc(S(=O)(=O)N4CCc5ccccc5C4)cc3)nc2c1,?,?,?,5µM*,4.5µM*,-16%
CC(=O)c1ccc(OCC(=O)N(C2CCCCC2)C2CCS(=O)(=O)C2)cc1 (centres undefined),i,-8%,?,/,/,7%
CCNC(=S)NNC(=O)c1csc(C)c1,i,1%,-17%,?,13µM*,-39%
CCCn1c2ccc(C)cc2c2n[nH]c(=S)nc21,i,-17%,-3%,3.5µM*,1.8µM*,-5%
NNc1nc(-c2ccccc2)cc(-c2ccc(Br)cc2)n1,i,?,?,?,18µM*,-35%
CCn1c(CCc2ccccc2)nc2ccccc21,i,10%,12%,?,?,1%
COC(=O)c1cc2sc(Cl)cc2n1CC(=O)Nc1cc(C)cc(C)c1,i,-1%,6%,/,/,-4%
C=CCNC(=S)Nc1cccc(NC(=S)NCC=C)c1,/,/,?,?,7.9µM*,-21%
COc1cc(/C=N/n2c(COc3ccccc3)n[nH]c2=S)cc(OC)c1OC(C)=O,i,/,-19%,-12%,-13%,-15%
Cc1cc(C)c(NC(=O)CC(=O)c2ccccc2)c(Cl)c1,i,-9%,22%,-15%,28%,-3%
O=C1[C@H](Cc2ccccc2)NC/C=C\C[C@@H](c2ccc(Cl)cc2)N1Cc1ccccc1,/,/,?,/,/,8.9µM*
O=[N+]([O-])c1cnc(Sc2ccncn2)c([N+](=O)[O-])c1,?,/,?,/,/,-99%
Cc1ccc2c(c1)CCCN2C(=O)c1cnn2c1NC(=C1CC1)C=C2C(F)F,/,/,-13%,/,/,-9%
Cc1cccc2c(N)c3c(nc12)CCCC3 (tested in a mixture with another compound),?,?,-27%,-2%,-1%,-24%
COc1cccc(C=NCCCN=Cc2cccc(OC)c2O)c1O,i,8%,?,-3%,7.9µM*,-5%
COc1ccccc1CNC(=O)c1ccc2c(c1)N(Cc1cc(C)ccc1C)C(=O)c1ccccc1S2,/,/,-4%,/,/,-28%
CC(C)(C)c1ccc(C(=O)N/N=C/c2ccccn2)cc1,?,?,?,4.5µM*,1.4µM*,-14%
COc1ccc(NC(=O)CSc2nc(-c3cccc(C)c3)[nH]c2-c2ccccc2)cc1OC,?,?,11µM*,/,/,-19%
Cc1cccc2cc(C#N)c(NCc3ccccc3)nc12,i,/,-9%,7.1µM*,5.6µM*,0%
O=C(NCC(O)CO)c1c(I)c(C(=O)NCC(O)CO)c(I)c(N(CCO)C(=O)CO)c1I (centres undefined),i,-5%,/,/,/,/
O=C(COc1ccc(F)cc1)c1c(O)cc(O)cc1O,i,/,5%,?,2µM*,3%
S=C(NCCc1ccccn1)Nc1cccc(Cl)c1,i,16%,-2%,7.9µM*,5µM*,-3%
Clc1nssc1=Nc1ccccc1,i,-25%,-1%,?,?,-42%
O=S(=O)(C/C(=C/CO)S(=O)(=O)c1ccccc1)c1ccccc1,20µM*,?,?,4.5µM*,4µM*,16µM*
O=C(Nc1nc(-c2ccccn2)cs1)c1ccc(S(=O)(=O)N2CCCCC2)cc1,/,/,/,6.3µM*,1.6µM*,/
COCCNC(=O)C(=O)Nc1ccc2nc3n(c(=O)c2c1)CCCCC3,i,15%,-3%,/,/,-7%
COc1ccc(-n2c(=S)[nH]c3cc(C(=O)N(C)Cc4ccccc4)ccc3c2=O)cc1,i,-12%,10%,?,7.9µM*,-2%
